Experimental data reported in PubChem BioAssay (NCATS).
Records with an inconclusive call do not appear. Where a call stands in place of a potency, no number is given. Calls of active or inactive are those of the source. Calls come from the whole dose curve; as a rule, active = well fitted curve in the direction sought with a large enough effect; inconclusive = small, poorly fitted or top-dose-only effect, or another doubt; inactive = no such curve, though single readings can be large; an effect the other way counts as inactive or inconclusive.

Tests used:
[1] = qHTS of pediatric cancer cell lines to identify multiple opportunities for drug repurposing: Primary screen for BT-12 cells (AID 1347101); note: nearly all actives have a fitted effect of over 25% in size
Procedure, shortened: (§1)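 Cells (500-1,000/well) rested 5 h, then received compounds for 48 h; metabolically active cells were measured by CellTiter-Glo luminescence. Final concentrations spanned up to 46 µM (MIPE, 11-point) or 0.59 nM-46 µM (NPC, 8-point) in primary screens, 11-point in follow-ups.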

[2] = qHTS of pediatric cancer cell lines to identify multiple opportunities for drug repurposing: Primary screen for OHS-50 cells (AID 1347103); note: nearly all actives have a fitted effect of over 40% in size
Procedure, shortened: as §1

[3] = qHTS of pediatric cancer cell lines to identify multiple opportunities for drug repurposing: Primary screen for RD cells (AID 1347104); note: nearly all actives have a fitted effect of over 55% in size
Procedure, shortened: (§2)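 Primary screen of approved and investigational compounds on cells in growth media at 37 degrees C, 5% CO2. MIPE set at 11-point and NPC set at 8-point dilutions; viability scored by ATP-based luminescence at 48 hours.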

[4] = qHTS of pediatric cancer cell lines to identify multiple opportunities for drug repurposing: Primary screen for control Hh wild type fibroblast cells (AID 1347106); note: nearly all actives have a fitted effect of over 55% in size
Procedure, shortened: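 Viability after 48 h compound treatment at 37C, 500-1,000 cells/well, read as ATP luminescence with CellTiter-Glo. Primary screens used 11-point (MIPE, 0.78 nM-46 µM) or 8-point (NPC, 0.59 nM-46 µM) final concentrations; follow-up screens used 11-point dilutions.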

[5] = qHTS of pediatric cancer cell lines to identify multiple opportunities for drug repurposing: Primary screen for Rh41 cells (AID 1347108); note: nearly all actives have a fitted effect of over 70% in size
Procedure, shortened: as §2

[6] = qHTS of pediatric cancer cell lines to identify multiple opportunities for drug repurposing: Primary screen for MG 63 (6-TG R) cells (AID 1347105); note: nearly all actives have a fitted effect of over 50% in size
Procedure, shortened: as §2

[7] = qHTS of pediatric cancer cell lines to identify multiple opportunities for drug repurposing: Primary screen for Rh30 cells (AID 1347107); note: nearly all actives have a fitted effect of over 75% in size
Procedure, shortened: as §1

[8] = qHTS of pediatric cancer cell lines to identify multiple opportunities for drug repurposing: Confirmatory screen for A673 cells (AID 1347110);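 note: cells exposed to compound for 48 h before the viability read; nearly all actives have a fitted effect of over 65% in size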
Procedure, shortened: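 Cells plated at 500-1,000/well were treated five hours later with multi-point dilutions up to 46 µM final. After two days, CellTiter-Glo was added and luminescence read.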

[9] = qHTS of pediatric cancer cell lines to identify multiple opportunities for drug repurposing: Confirmatory screen for NB1643 cells (AID 1347109); note: nearly all actives have a fitted effect of over 45% in size
Procedure, shortened: as §1
Potency is the fitted concentration of half-maximal effect.

In the case of `N#C[C@H]1C[C@H]2C[C@@H]2N1C(=O)[C@@H](N)C12CC3CC(CC(O)(C3)C1)C2`, the Potency [1] is reported as “inactive”, the Potency [2] is reported as “inactive” and the Potency [3] is reported as “inactive”. For the same molecule, the Potency [4] was “inactive” and the Potency [5] was “inactive”.

For `CN(C)c1cc(NC(=O)CNC(C)(C)C)c(O)c2c1C[C@@H]1C[C@H]3[C@H](N(C)C)C(=O)C(C(N)=O)=C(O)[C@@]3(O)C(=O)C1=C2O`, the Potency [1] was “inactive”, the Potency [2] was “inactive” and the Potency [6] was “inactive”. For the same molecule, the Potency [4] was “inactive”, the Potency [7] was “inactive” and the Potency [5] was “inactive”.

For `CCN(CC)CCNC(=O)c1ccc(N)cc1`, the Potency [1] was “inactive”, the Potency [2] was “inactive” and the Potency [3] was “inactive”. For the same molecule, the Potency [4] was “inactive”, the Potency [7] was “inactive” and the Potency [5] was “inactive”.

In the case of `CN1C[C@H]2c3ccccc3Oc3ccc(Cl)cc3[C@@H]2C1`, the Potency [1] is reported as “inactive”, the Potency [2] is reported as 21.9 µM (active) and the Potency [3] is reported as “inactive”. The Potency [6] was “inactive”, the Potency [4] was “inactive” and the Potency [7] was “inactive”. The Potency [5] was “inactive”.

For `CC(C)n1nc(-c2ccc3oc(N)nc3c2)c2c(N)ncnc21`, the Potency [1] was 0.306 µM (active), the Potency [2] was 0.0012 µM (active) and the Potency [6] was 0.0007 µM (active). For the same molecule, the Potency [7] was 11.8 µM (active), the Potency [5] was 0.0235 µM (active) and the Potency [8] was 0.147 µM (active).

In the case of `C[C@]12CC[C@@H]3c4ccc(O)cc4C[C@@H](CCCCCCCCCS(=O)CCCC(F)(F)C(F)(F)F)[C@H]3[C@H]1CC[C@H]2O` (some centres not stated), the Potency [6] is reported as “inactive”.

With `CC(C)OC(=O)C(C)(C)Oc1ccc(C(=O)c2ccc(Cl)cc2)cc1` the Potency [7] was “inactive” and the Potency [5] was “inactive”.

For `CC=C(C)C(=O)O[C@H]1C(C)=C[C@]23C(=O)[C@@H](C=C(CO)[C@@H](O)[C@]12O)[C@H]1[C@@H](C[C@H]3C)C1(C)C`, the Potency [2] was 21.7 µM (active), the Potency [7] was “inactive” and the Potency [9] was “inactive”.

In the case of `CCCCCNC(=O)N1CCC(CN(Cc2ccc(Cl)cc2)Cc2ccc([N+](=O)[O-])s2)C1` (configuration not stated), the Potency [4] is reported as “inactive”.

With `CC[C@@H]1C=C(C)C[C@H](C)C[C@H](OC)[C@H]2O[C@@](O)(C(=O)C(=O)N3CCCC[C@@H]3C(=O)O[C@H](C(C)=C[C@@H]3CC[C@H](Cl)[C@H](OC)C3)[C@H](C)[C@@H](O)CC1=O)[C@H](C)C[C@H]2OC` the Potency [6] was “inactive”, the Potency [7] was “inactive” and the Potency [8] was “inactive”.

In the case of `COc1ccc2c(Oc3ccc(NC(=O)c4c(C)n(CC(C)(C)O)n(-c5ccccc5)c4=O)cc3F)ccnc2c1`, the Potency [2] is reported as 21.7 µM (active), the Potency [4] is reported as “inactive” and the Potency [9] is reported as “inactive”. The Potency [8] was 14.7 µM (active).

In the case of `CC[C@]1(O)C[C@@H]2CN(CCc3c([nH]c4ccccc34)[C@@](C(=O)OC)(c3cc4c(cc3OC)N(C=O)[C@@H]3C45CCN4CC=C[C@](CC)([C@H]45)[C@@H](OC(C)=O)[C@]3(O)C(=O)OC)C2)C1` (some centres not stated), the Potency [2] is reported as “inactive”, the Potency [7] is reported as “inactive” and the Potency [9] is reported as “inactive”. The Potency [8] was “inactive”.

In the case of `CCC(=O)NC[C@H](Cc1ccc(OCCc2nc(-c3ccccc3)oc2C)cc1)NC(C)=CC(=O)c1ccc(C(F)(F)F)cc1`, the Potency [4] is reported as “inactive”.

With `Clc1cc(Cl)cc(CNc2ncncc2-c2ccc3c(c2)OCO3)c1` the Potency [4] was “inactive” and the Potency [7] was “inactive”.

With `Cc1ccn(-c2ccc(-c3ncco3)cc2)c(=O)c1-c1ccc2nc(N)ncc2c1` the Potency [2] was 2.73 µM (active), the Potency [4] was “inactive” and the Potency [7] was “inactive”. The Potency [5] was “inactive”.

In the case of `Cc1ccc(F)c(NC(=O)Nc2ccc(-c3cccc4[nH]nc(N)c34)cc2)c1`, the Potency [6] is reported as “inactive”, the Potency [4] is reported as “inactive” and the Potency [7] is reported as “inactive”.

With `CN1CCN(CCOc2cc(OC3CCOCC3)c3c(Nc4c(Cl)ccc5c4OCO5)ncnc3c2)CC1` the Potency [2] was 17.2 µM (active), the Potency [3] was 20.9 µM (active) and the Potency [4] was “inactive”.

In the case of `O=C(Nc1cccc(Br)c1)c1cccc(S(=O)(=O)N2CCCCCC2)c1`, the Potency [2] is reported as 19.3 µM (active), the Potency [9] is reported as “inactive” and the Potency [8] is reported as “inactive”.

For `Cc1c(NC(=O)c2ccc(C(C)(C)C)cc2)cccc1-c1cn(C)c(=O)c(Nc2ccc(C(=O)N3CCOCC3)cc2)n1`, the Potency [6] was “inactive” and the Potency [4] was “inactive”.

In the case of `CO[C@H]1C[C@@H]2CC[C@@H](C)[C@@](O)(O2)C(=O)C(=O)N2CCCC[C@@H]2C(=O)O[C@H]([C@H](C)C[C@@H]2CC[C@H](OCCO)[C@H](OC)C2)CC(=O)[C@H](C)C=C(C)[C@@H](O)[C@@H](OC)C(=O)[C@H](C)C[C@H](C)C=CC=CC=C1C`, the Potency [2] is reported as 6.11 µM (active), the Potency [6] is reported as “inactive” and the Potency [7] is reported as “inactive”. The Potency [5] was 1.18 µM (active) and the Potency [8] was “inactive”.

For `Cc1cc(OCCCc2c(C(=O)O)n(Cc3cccnc3)c3c(-c4c(COc5ccc(N6CCN([S+](C)(=O)[O-])CC6)cc5)nn(C)c4C)cccc23)cc(C)c1Cl`, the Potency [3] was 29.6 µM (active), the Potency [6] was 29.6 µM (active) and the Potency [4] was “inactive”. The Potency [9] was 16.5 µM (active).

With `CNC1CCC(N(Cc2cccc(-c3ccncc3)c2)C(=O)c2sc3c(F)ccc(F)c3c2Cl)CC1` (configuration not stated) the Potency [2] was 24.3 µM (active), the Potency [3] was 10.5 µM (active) and the Potency [6] was 23.5 µM (active). The Potency [5] was 18.7 µM (active) and the Potency [8] was 20.8 µM (active).

In the case of `O=C1NC(=O)C(=Cc2ccc3nccnc3c2)S1`, the Potency [2] is reported as 4.21 µM (active), the Potency [6] is reported as 5.12 µM (active) and the Potency [5] is reported as “inactive”.

For `COc1cc2ncnc(-n3nc(-c4ccccn4)nc3N)c2cc1OC`, the Potency [6] was “inactive” and the Potency [5] was “inactive”.

For `COC(=O)C1=CO[C@@H](O)[C@@H]2C(CO)=CC[C@@H]12`, the Potency [3] was “inactive”, the Potency [4] was “inactive” and the Potency [7] was “inactive”. For the same molecule, the Potency [5] was “inactive”.

In the case of `Clc1ccc(Cn2c(CN3CCCC3)nc3ccccc32)cc1`, the Potency [3] is reported as “inactive”, the Potency [6] is reported as “inactive” and the Potency [4] is reported as “inactive”. The Potency [7] was “inactive”.

With `CO[C@H]1C(=O)[C@]2(C)[C@@H](OC)C[C@H]3OC[C@@]3(OC(C)=O)[C@H]2[C@H](OC(=O)c2ccccc2)[C@]2(O)C[C@H](OC(=O)[C@H](O)[C@@H](NC(=O)OC(C)(C)C)c3ccccc3)C(C)=C1C2(C)C` the Potency [2] was 0.685 µM (active), the Potency [4] was “inactive” and the Potency [7] was “inactive”. The Potency [5] was 0.001 µM (active) and the Potency [8] was 0.0059 µM (active).

With `O=c1c(O)c(-c2ccc(O)cc2)oc2cc(O)cc(O)c12` the Potency [6] was “inactive” and the Potency [4] was “inactive”.

With `O=c1cc(-c2ccccc2)oc2cc(O)c(O)c(O)c12` the Potency [3] was “inactive” and the Potency [6] was “inactive”.

For `O=C1c2c(O)cc(O)cc2O[C@H](c2cc(O)c(O)c(O)c2)[C@H]1O`, the Potency [4] was “inactive” and the Potency [7] was “inactive”.

With `COc1ccc(-c2cc(=O)c3c(O)cc(O)cc3o2)cc1O` the Potency [6] was “inactive”, the Potency [4] was “inactive” and the Potency [7] was “inactive”.

For `COc1ccc2c(Oc3ccc(NC(=O)c4c(C)n(CC(C)(C)O)n(-c5ccccc5)c4=O)nc3)ccnc2c1`, the Potency [2] was 5.44 µM (active), the Potency [6] was “inactive” and the Potency [4] was “inactive”. The Potency [7] was “inactive” and the Potency [5] was “inactive”.

For `CC(C)C(=O)Nc1ncc(-c2cc(C(F)F)nn2-c2c(Cl)cccc2Cl)s1`, the Potency [2] was 27.3 µM (active) and the Potency [7] was “inactive”.

In the case of `O=c1cc(CN2CCOCC2)occ1OCCCCCSc1ccnc2cc(C(F)(F)F)ccc12`, the Potency [2] is reported as 15.3 µM (active) and the Potency [7] is reported as “inactive”.

In the case of `COc1cc(N2CCC(N3CCN(C)CC3)CC2)ccc1Nc1ncc(Cl)c(Nc2ccccc2S(=O)(=O)C(C)C)n1`, the Potency [7] is reported as 1.05 µM (active), the Potency [9] is reported as 1.04 µM (active) and the Potency [8] is reported as 3.29 µM (active).

In the case of `COc1ccc(-c2oc3c(CC=C(C)C)c(OC4O[C@H](CO)[C@@H](O)[C@H](O)[C@@H]4O)cc(O)c3c(=O)c2OC2O[C@@H](C)[C@H](O)[C@@H](O)[C@@H]2O)cc1` (some centres not stated), the Potency [2] is reported as 21.7 µM (active) and the Potency [4] is reported as “inactive”.

In the case of `COc1cc(N2CCC(N3CCN(C)CC3)CC2)ccc1Nc1ncnc(Nc2ccccc2S(=O)(=O)C(C)C)n1`, the Potency [4] is reported as “inactive”, the Potency [7] is reported as 5.26 µM (active) and the Potency [5] is reported as 5.26 µM (active).

In the case of `NC(=O)c1cccc(-c2cc(Nc3ccc(OC(F)(F)F)cc3)ncn2)c1`, the Potency [3] is reported as “inactive”, the Potency [6] is reported as “inactive” and the Potency [5] is reported as “inactive”.

In the case of `O=C(O)CCC1CCC(c2cc(F)ccc2F)(S(=O)(=O)c2ccc(Cl)cc2)CC1` (configuration not stated), the Potency [7] is reported as “inactive”, the Potency [5] is reported as 5.9 µM (active) and the Potency [9] is reported as “inactive”.

In the case of `Cc1ccc([C@@H]2O[C@H](CO)[C@@H](O)[C@H](O)[C@@H]2O)cc1Cc1ccc(-c2ccc(F)cc2)s1`, the Potency [2] is reported as 34.3 µM (active) and the Potency [4] is reported as “inactive”.

With `c1ccc2c(Cc3c[nH]c4ccccc34)c[nH]c2c1` the Potency [6] was 5.9 µM (active), the Potency [4] was 4.69 µM (active) and the Potency [5] was 14.8 µM (active).

For `CC(=O)OC1C(C)OC(Oc2c(-c3ccc(O)cc3)oc3cc(O)cc(O)c3c2=O)C(O)C1OC(C)=O` (configuration not stated), the Potency [6] was “inactive” and the Potency [4] was “inactive”.
